The source of these data is ChEMBL document CHEMBL1961873, “Compounds: GSK PKIS; Assays: Nanosyn kinase panel” (2012).

Assay [1] addresses T1, Tyrosine-protein kinase receptor TYRO3 (Homo sapiens) (UniProt Q06418).
T1 sequence (whole entry): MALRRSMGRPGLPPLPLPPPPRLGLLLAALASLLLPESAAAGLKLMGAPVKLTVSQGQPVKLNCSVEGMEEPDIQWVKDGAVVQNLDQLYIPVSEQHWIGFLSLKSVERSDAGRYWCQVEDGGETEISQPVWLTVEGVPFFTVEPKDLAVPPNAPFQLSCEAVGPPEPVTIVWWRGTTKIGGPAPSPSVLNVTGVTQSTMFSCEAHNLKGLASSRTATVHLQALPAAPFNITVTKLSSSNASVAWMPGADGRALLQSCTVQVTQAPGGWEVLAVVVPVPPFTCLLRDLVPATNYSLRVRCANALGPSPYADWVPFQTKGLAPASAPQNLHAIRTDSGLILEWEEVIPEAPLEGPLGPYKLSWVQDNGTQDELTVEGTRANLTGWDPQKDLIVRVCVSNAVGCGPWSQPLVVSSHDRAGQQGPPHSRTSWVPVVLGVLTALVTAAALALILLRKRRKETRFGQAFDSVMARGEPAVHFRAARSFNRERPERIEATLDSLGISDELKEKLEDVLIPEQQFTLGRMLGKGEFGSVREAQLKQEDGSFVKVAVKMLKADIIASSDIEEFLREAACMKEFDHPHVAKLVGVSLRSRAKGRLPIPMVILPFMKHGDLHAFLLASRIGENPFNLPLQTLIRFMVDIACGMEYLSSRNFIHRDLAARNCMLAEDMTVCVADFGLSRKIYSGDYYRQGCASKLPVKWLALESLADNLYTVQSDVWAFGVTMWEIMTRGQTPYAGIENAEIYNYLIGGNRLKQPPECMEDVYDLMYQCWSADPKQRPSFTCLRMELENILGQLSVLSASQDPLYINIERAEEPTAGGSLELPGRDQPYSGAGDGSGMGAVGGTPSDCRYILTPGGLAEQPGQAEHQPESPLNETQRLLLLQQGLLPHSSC
Particulars: at 1 µM.

Assay [2] deals with Tyrosine-protein kinase Yes (Homo sapiens) (UniProt P07947). As to conditions: at 0.1 µM.
Assay [3] has the same target. Particulars: at 1 µM.
In assay [4] the target is T2, Tyrosine-protein kinase ZAP-70 (Homo sapiens) (UniProt P43403).
T2 sequence (whole entry): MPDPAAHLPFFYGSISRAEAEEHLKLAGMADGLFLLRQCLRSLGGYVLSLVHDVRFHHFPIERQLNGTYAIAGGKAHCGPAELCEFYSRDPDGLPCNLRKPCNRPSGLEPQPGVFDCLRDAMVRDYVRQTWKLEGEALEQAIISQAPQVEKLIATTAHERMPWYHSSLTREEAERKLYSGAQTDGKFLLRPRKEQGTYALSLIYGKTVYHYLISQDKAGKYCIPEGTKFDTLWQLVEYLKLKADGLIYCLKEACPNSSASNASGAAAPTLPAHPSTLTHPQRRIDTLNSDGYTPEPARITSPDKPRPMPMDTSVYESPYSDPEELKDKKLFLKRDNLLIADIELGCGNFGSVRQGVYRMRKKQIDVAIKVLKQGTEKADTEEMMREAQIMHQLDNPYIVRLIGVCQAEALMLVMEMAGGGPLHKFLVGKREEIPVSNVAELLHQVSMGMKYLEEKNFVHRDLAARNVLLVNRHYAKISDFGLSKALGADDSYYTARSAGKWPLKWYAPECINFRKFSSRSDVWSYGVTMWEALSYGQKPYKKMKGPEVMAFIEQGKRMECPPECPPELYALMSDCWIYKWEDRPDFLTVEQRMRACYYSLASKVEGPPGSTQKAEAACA
As to conditions: at 0.1 µM.

The target of assay [5] is T2, Tyrosine-protein kinase ZAP-70 (Homo sapiens). As to conditions: at 1 µM.
The target of assay [6] is Serine/threonine-protein kinase B-raf (Homo sapiens) (UniProt P15056). Particulars: at 0.1 µM.
Assay [7] has the same target. Particulars: at 1 µM.
Assay [8] concerns Serine/threonine-protein kinase B-raf (Homo sapiens), P15056 [V600E]. Particulars: at 0.1 µM.
The test system is the same in assay [9]. Particulars: at 1 µM.
Assay [10] concerns the target RAF proto-oncogene serine/threonine-protein kinase (Homo sapiens) (UniProt P04049). Particulars: at 0.1 µM.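 Further: values are mean CRAF kinase inhibition from profiling of the GSK Published Kinase Inhibitor Set.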

Usually inhibition stands for the change of the read-out against control, counted positive when it falls.

Sequence of RAF proto-oncogene serine/threonine-protein kinase (Homo sapiens) (P04049 whole entry): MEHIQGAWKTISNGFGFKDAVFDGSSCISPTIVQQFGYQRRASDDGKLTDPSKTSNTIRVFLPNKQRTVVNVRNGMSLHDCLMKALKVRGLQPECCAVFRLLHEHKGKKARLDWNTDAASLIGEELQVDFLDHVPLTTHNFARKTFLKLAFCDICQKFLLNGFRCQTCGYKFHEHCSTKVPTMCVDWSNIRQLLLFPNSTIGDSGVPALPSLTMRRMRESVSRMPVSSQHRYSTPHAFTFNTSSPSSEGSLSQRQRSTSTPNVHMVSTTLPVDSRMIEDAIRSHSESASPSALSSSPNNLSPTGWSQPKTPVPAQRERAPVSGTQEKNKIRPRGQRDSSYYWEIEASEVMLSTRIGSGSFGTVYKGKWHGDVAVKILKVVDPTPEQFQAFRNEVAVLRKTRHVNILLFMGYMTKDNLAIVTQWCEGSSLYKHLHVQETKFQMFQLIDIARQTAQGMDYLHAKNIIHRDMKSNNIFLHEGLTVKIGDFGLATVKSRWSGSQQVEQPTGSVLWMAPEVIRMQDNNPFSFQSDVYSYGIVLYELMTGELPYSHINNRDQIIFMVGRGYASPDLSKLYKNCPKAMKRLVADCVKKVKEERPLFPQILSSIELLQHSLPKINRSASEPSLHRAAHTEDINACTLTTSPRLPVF
Sequence of Serine/threonine-protein kinase B-raf (Homo sapiens) (P15056 whole entry): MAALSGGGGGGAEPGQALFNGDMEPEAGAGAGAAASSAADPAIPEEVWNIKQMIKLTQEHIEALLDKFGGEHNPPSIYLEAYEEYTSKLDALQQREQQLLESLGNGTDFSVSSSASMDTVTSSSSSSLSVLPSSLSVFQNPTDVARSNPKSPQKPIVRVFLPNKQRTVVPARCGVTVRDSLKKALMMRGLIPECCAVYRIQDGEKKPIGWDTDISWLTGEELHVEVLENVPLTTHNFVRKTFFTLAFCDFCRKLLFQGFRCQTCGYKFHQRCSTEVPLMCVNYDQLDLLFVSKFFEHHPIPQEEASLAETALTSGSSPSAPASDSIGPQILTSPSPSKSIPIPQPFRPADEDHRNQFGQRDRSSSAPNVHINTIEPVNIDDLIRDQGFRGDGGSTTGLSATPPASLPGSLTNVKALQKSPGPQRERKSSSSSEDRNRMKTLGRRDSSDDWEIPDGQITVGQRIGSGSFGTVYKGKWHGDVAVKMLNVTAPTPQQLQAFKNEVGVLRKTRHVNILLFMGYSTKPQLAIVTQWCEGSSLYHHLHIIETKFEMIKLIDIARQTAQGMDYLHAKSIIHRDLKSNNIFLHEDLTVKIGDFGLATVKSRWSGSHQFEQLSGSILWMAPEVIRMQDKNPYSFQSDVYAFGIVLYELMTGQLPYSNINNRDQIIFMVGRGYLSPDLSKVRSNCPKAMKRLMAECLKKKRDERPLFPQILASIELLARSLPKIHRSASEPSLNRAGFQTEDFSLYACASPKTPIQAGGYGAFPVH
Sequence of Serine/threonine-protein kinase B-raf (Homo sapiens), P15056 [V600E] (P15056 whole entry V600E): as the sequence (P15056 whole entry) above, with V600E counted along it
Sequence of Tyrosine-protein kinase Yes (Homo sapiens) (P07947 2-543 limits assumed): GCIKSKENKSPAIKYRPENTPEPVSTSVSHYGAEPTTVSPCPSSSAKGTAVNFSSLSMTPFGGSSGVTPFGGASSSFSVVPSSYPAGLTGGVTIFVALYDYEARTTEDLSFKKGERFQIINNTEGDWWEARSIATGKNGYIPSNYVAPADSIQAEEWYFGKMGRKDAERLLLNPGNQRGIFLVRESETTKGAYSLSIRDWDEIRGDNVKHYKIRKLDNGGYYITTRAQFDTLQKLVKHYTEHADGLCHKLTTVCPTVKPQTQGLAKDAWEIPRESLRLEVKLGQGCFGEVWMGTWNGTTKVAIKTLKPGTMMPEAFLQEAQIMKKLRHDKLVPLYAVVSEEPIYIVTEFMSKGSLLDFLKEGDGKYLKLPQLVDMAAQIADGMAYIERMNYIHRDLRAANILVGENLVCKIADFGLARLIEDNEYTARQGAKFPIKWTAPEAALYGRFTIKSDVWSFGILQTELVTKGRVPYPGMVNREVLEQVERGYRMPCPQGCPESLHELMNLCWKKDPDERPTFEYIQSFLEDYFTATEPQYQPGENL

In the case of `COC(=O)c1cncc(/C=C/c2c(C)cc(O)cc2C)c1`, the inhibition is 7.16% in assay [1]; 4.43% in [2]; 18.8% in [3]; 2.93% in [4]; -0.01% in assay [5]; 6.07% in [6]. Also, the inhibition turned out to be 9.71% in [7], 5.41% in assay [8], 8.24% in [9] and 1.93% in assay [10].

Consider `COc1cccc(-n2ncc3c(N/N=C/c4ccc(S(C)(=O)=O)cc4)ncnc32)c1`, for which the inhibition was 22.4% in assay [1]; 31.9% in assay [2]; 57.4% in [3]; -3.44% in assay [4]; 1.31% in assay [5]; 7.5% in [6]. Moreover, the inhibition in assay [7] is 16.4%; in assay [8], 8.25%; in [9] it was 20.2%; in [10], -3.03%.

As to `C[C@@H](Oc1cc(-n2cnc3ccc(OCC4CCN(C)CC4)cc32)sc1C(N)=O)c1ccccc1C(F)(F)F`, the inhibition in [1] is 6.92%; in assay [2], 4.36%; in assay [3], 13.2%; in [4] it was -2.7%; in assay [5], -1.19%; in assay [6], -0.94%. Further, the inhibition was -2.8% in [7], -0.73% in assay [8], 0.84% in assay [9] and 12.6% in assay [10].

For the molecule `Nc1nccc(-c2c(-c3ccc(F)cc3)ncn2CCCN2CCOCC2)n1`, the inhibition in assay [1] was 5.61%; in assay [2] it was 2.87%; in assay [3], 9.05%; in assay [4], -2.08%; in assay [5] it was 1.23%; in assay [6], 5.83%. Further, the inhibition in assay [7] turned out to be 6.07%; in [8], 6.08%; in [9], 7.12%; in assay [10] it was 11.6%.

Turning to `FC(F)(F)c1ccc(-c2nn3ncccc3c2-c2ccnc(Nc3ccc4c(c3)OCCO4)n2)cc1`, the inhibition in [1] is 5.58%; in [2], 30%; in assay [3], 83.3%; in [4], 5.79%; in [5] it was 5.21%; in assay [6], -1.63%. Besides, the inhibition is -1.17% in assay [7], -1.85% in assay [8], -1.18% in assay [9] and -0.32% in assay [10].

Regarding `CN(C)CCCn1c(-c2nonc2N)nc2cnccc21`, the inhibition was 1.97% in [1]; 0.2% in [2]; 0.44% in assay [3]; 1.32% in assay [4]; 0.96% in [5]; 5.59% in [6]. Also, the inhibition was determined as 6.07% in assay [7], 5.51% in [8], 5.34% in [9] and 7.16% in [10].

With `COc1ccc2ncnc(Nc3ccc(OCc4ccccc4)cc3)c2c1`, the inhibition worked out at 3.15% in assay [1]; 5.76% in assay [2]; 22.9% in assay [3]; 1.97% in assay [4]; 1.84% in assay [5]; 3.6% in assay [6]. The inhibition in assay [7] is 2.93%; in assay [8], 3.51%; in assay [9], 2.24%; in assay [10], -0.56%.

In the case of `NC(=O)c1cccc(Nc2nccc(Nc3cccc(F)c3)n2)c1`, the inhibition was 57% in assay [1]; 4.5% in assay [2]; 22.5% in [3]; -0.99% in assay [4]; 4.21% in assay [5]; 0.82% in [6]. Further, the inhibition in assay [7] was 3.59%; in assay [8] it was 1.61%; in assay [9], 3.25%; in [10], 0.33%.

With `CN(C)c1cc2c(Nc3ccc4c(cnn4Cc4ccccc4)c3)ncnc2cn1`, the inhibition in [1] turned out to be 7.51%; in assay [2] it was 13.5%; in assay [3], 49.8%; in assay [4], 2.63%; in assay [5] it was 5.85%; in [6], 3.72%. Further, the inhibition in assay [7] came to 3.71%; in [8], 4.74%; in [9] it was 4.34%; in assay [10], 1.64%.

As to `COc1cc2ncn(-c3cc(OCc4ccccc4S(C)(=O)=O)c(C#N)s3)c2cc1OC`, the inhibition in [1] came to 20.1%; in assay [2], 8.67%; in assay [3] it was 39.2%; in assay [5], 4%; in [6], 5.38%; in assay [7], 8.14%. For the same molecule, the inhibition in [8] was determined as 4.97%; in assay [9] it was 6.91%; in [10], 5.23%.

In the case of `CCn1c(-c2nonc2N)nc2c(C#CC(C)(C)O)nc(OCCNC)cc21`, the inhibition in assay [1] is 3.31%; in assay [2], 3.64%; in assay [3], 3.28%; in assay [4] it was 1.77%; in [5], 1.49%; in assay [6], 6.22%. The inhibition in assay [7] was 7.65%; in assay [8] it was 3.6%; in [9], 3.03%; in assay [10] it was 0.76%.

Consider `CCCN1CCCC(c2ccc(Nc3nc(Nc4cc(F)ccc4C(N)=O)c4cc[nH]c4n3)c(OC)c2)C1` (stereo not given), for which the inhibition in assay [1] was found to be 7.19%; in assay [2], 5.09%; in assay [3], 9.04%; in assay [4], 7.83%; in assay [5], 28.7%; in assay [6], 11.6%. The inhibition in assay [7] was 40.1%; in [8] it was 11.2%; in assay [9] it was 35.5%; in [10] it was 1.24%.

For the molecule `c1ccc(Cc2nc3ccc(Nc4ncnc5ccccc45)cc3[nH]2)cc1`, the inhibition in [1] was 3.79%; in assay [2], 1.02%; in [3] it was 9.72%; in assay [4], 1.42%; in assay [5], -1.31%; in [6], 4.95%. In addition, the inhibition in assay [7] was found to be 6.09%; in [8] it was 4.48%; in [9], 5.36%; in assay [10], 3.87%.

In the case of `Cc1ccc(NC(=O)CC2CC2)cc1-c1ccc(C(=O)NCC2CC2)cc1`, the inhibition was 4.65% in assay [1]; 1.53% in assay [2]; 2.46% in assay [3]; -0.2% in assay [4]; 2.11% in assay [5]; 4.43% in assay [6]. Moreover, the inhibition in assay [7] is 6.22%; in assay [8], 4.33%; in assay [9], 4.96%; in [10] it was 3.39%.

`ON=C1CCc2cc(-c3nc(C4CCNCC4)[nH]c3-c3ccncc3)ccc21`: the inhibition in assay [1] is 1.37%; in assay [2] it was -1.71%; in assay [3], 0.86%; in assay [4] it was 1.57%; in [5], 1.96%; in assay [10], -7.53%.

`C[C@@H](Oc1cc(-n2cnc3ccc(OC[C@@H](O)CO)cc32)sc1C(N)=O)c1ccccc1Cl`: the inhibition in assay [1] was 1.84%; in assay [2], -2.39%; in [3], 4.27%; in [4] it was -0.38%; in assay [5], -0.42%; in assay [6], -1.12%. Besides, the inhibition in assay [7] was -0.85%; in [8], -2.35%; in [9] it was 0.01%; in assay [10], -4.77%.

With `Cc1ccc(C(=O)NC2CC2)cc1-c1ccc2[nH]ncc2c1`, the inhibition was -0.85% in [1]; -1.92% in assay [2]; -0.56% in [3]; -3.94% in assay [4]; -1.58% in [5]; -6.03% in [6]. Besides, the inhibition in assay [7] is -6.48%; in [8], -3.87%; in assay [9] it was -3.07%; in [10], -2.17%.
